# Results from the supplement of paper PMC8728848.
# This is one part of a sample in which the strongest signals are shown more often than they occur.
# B1: MPA (Maclura pomifera), P18674 (protein)
# chain: GVTFDDGAYTGIREINFEYNSETAIGGLRVTYDLNGMPFVAEDHKSFITGFKPVKISLEFPSEYIVEVSGYVGKVEGYTVIRSLTFKTNKQTYGPYGVTNGTPFSLPIENGLIVGFKGSIGYWLDYFSIYLSL
# Experiments:
# Experiment in all cases: glycan array binding signal (z-score within array); higher = stronger binding
# Settings in all cases: glycan notation: IUPAC condensed, linker removed
# [1] = target: Fuc(a1-2)Gal(b1-4)GlcNAc(b1-3)[Fuc(a1-2)Gal(b1-4)GlcNAc(b1-6)]GalNAc
# How it was run: (§1)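 Glycan array data were curated from 3228 arrays in the Consortium for Functional Glycomics database and kept only where the protein sequence was available. Glycan names were converted to IUPAC-condensed notation, and columns mapping to the same glycan were averaged. The binding signal is a within-array Z-score, averaged across arrays of the same protein sequence at different concentrations or buffers and across linkers. Negative Z-scores can be read as non-binding.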
# [2] = target: Fuc(a1-2)Gal6S(b1-3)GlcNAc
# How it was run: as §1
# [3] = target: Fuc(a1-2)[GalNAc(a1-3)]Gal(b1-3)GlcNAc(b1-2)Man(a1-3)[Fuc(a1-2)[GalNAc(a1-3)]Gal(b1-3)GlcNAc(b1-2)Man(a1-6)]Man(b1-4)GlcNAc(b1-4)[Fuc(a1-6)]GlcNAc
# How it was run: as §1
# [4] = target: Fuc(a1-2)[GalNAc(a1-3)]Gal(b1-4)GlcNAc
# How it was run: as §1
# [5] = target: Fuc(a1-3)GlcNAc
# How it was run: as §1
# [6] = target: Fuc(a1-3)[Gal(b1-4)]GlcNAc(b1-3)Gal(b1-4)[Fuc(a1-3)]GlcNAc
# How it was run: as §1
# [7] = target: Fuc(a1-3)[Gal(b1-4)]GlcNAc6S
# How it was run: as §1
# [8] = target: Gal(a1-3)[Gal(a1-4)]Gal(b1-4)GlcNAc
# How it was run: as §1
# [9] = target: Gal(b1-3)Gal
# How it was run: as §1
# [10] = target: Gal(b1-3)GlcNAc
# How it was run: as §1
# [11] = target: Gal(b1-3)GlcNAc(b1-2)Man(a1-3)[Gal(b1-3)GlcNAc(b1-2)Man(a1-6)]Man(b1-4)GlcNAc(b1-4)[Fuc(a1-6)]GlcNAc
# How it was run: as §1
# [12] = target: Gal(b1-3)GlcNAc(b1-3)Gal(b1-4)Glc
# How it was run: as §1
# [13] = target: Gal(b1-3)GlcNAc(b1-6)GalNAc
# How it was run: as §1
# [14] = target: Gal(b1-3)GlcNAc(b1-6)[Gal(b1-3)]GalNAc
# How it was run: as §1
# [15] = target: Gal(b1-3)[GlcNAc(b1-6)]GalNAc
# How it was run: as §1
# [16] = target: Gal(b1-4)GlcNAc(b1-2)Man(a1-3)[Gal(b1-4)GlcNAc(b1-2)Man(a1-6)][GlcNAc(b1-4)]Man(b1-4)GlcNAc(b1-4)[Fuc(a1-6)]GlcNAc
# How it was run: as §1
# [17] = target: Gal(b1-4)GlcNAc(b1-2)[Gal(b1-4)GlcNAc(b1-4)]Man(a1-3)[Gal(b1-4)GlcNAc(b1-2)Man(a1-6)]Man(b1-4)GlcNAc(b1-4)GlcNAc
# How it was run: as §1
# [18] = target: Gal(b1-4)GlcNAc(b1-3)Gal(b1-4)GlcNAc(b1-2)Man(a1-3)[Gal(b1-4)GlcNAc(b1-3)Gal(b1-4)GlcNAc(b1-2)Man(a1-6)]Man(b1-4)GlcNAc(b1-4)GlcNAc
# How it was run: as §1
# [19] = target: Gal(b1-4)GlcNAc(b1-3)Gal(b1-4)GlcNAc(b1-3)Gal(b1-4)GlcNAc(b1-2)Man(a1-3)[Gal(b1-4)GlcNAc(b1-3)Gal(b1-4)GlcNAc(b1-3)Gal(b1-4)GlcNAc(b1-2)Man(a1-6)]Man(b1-4)GlcNAc(b1-4)GlcNAc
# How it was run: as §1
# [20] = target: Gal(b1-4)GlcNAc(b1-3)Gal(b1-4)GlcNAc(b1-3)Gal(b1-4)GlcNAc(b1-2)[Gal(b1-4)GlcNAc(b1-3)Gal(b1-4)GlcNAc(b1-3)Gal(b1-4)GlcNAc(b1-6)]Man(a1-6)[Gal(b1-4)GlcNAc(b1-3)Gal(b1-4)GlcNAc(b1-3)Gal(b1-4)GlcNAc(b1-2)Man(a1-3)]Man(b1-4)GlcNAc(b1-4)[Fuc(a1-6)]GlcNAc
# How it was run: as §1
# [21] = target: Gal(b1-4)GlcNAc(b1-3)Gal(b1-4)GlcNAc(b1-3)Gal(b1-4)GlcNAc(b1-3)Gal(b1-4)GlcNAc(b1-2)Man(a1-3)[Gal(b1-4)GlcNAc(b1-3)Gal(b1-4)GlcNAc(b1-3)Gal(b1-4)GlcNAc(b1-3)Gal(b1-4)GlcNAc(b1-2)Man(a1-6)]Man(b1-4)GlcNAc(b1-4)[Fuc(a1-6)]GlcNAc
# How it was run: as §1
# [22] = target: Gal(b1-4)GlcNAc(b1-3)Gal(b1-4)GlcNAc(b1-3)[Gal(b1-4)GlcNAc(b1-3)Gal(b1-4)GlcNAc(b1-6)]GalNAc
# How it was run: as §1
# [23] = target: Gal(b1-4)GlcNAc(b1-3)Gal(b1-4)GlcNAc(b1-6)[Gal(b1-3)]GalNAc
# How it was run: as §1
# [24] = target: Gal(b1-4)GlcNAc(b1-3)[GlcNAc(b1-6)]Gal(b1-4)GlcNAc
# How it was run: as §1
# [25] = target: Gal3S(b1-4)[Fuc(a1-3)]GlcNAc6S
# How it was run: as §1
binder,measurement,setting,value
B1,glycan array binding signal (z-score),[1],-0.236
same,glycan array binding signal (z-score),[2],-0.247
same,glycan array binding signal (z-score),[3],-0.363
same,glycan array binding signal (z-score),[4],-0.227
same,glycan array binding signal (z-score),[5],-0.164
same,glycan array binding signal (z-score),[6],-0.148
same,glycan array binding signal (z-score),[7],0.042
same,glycan array binding signal (z-score),[8],-0.119
same,glycan array binding signal (z-score),[9],-0.079
same,glycan array binding signal (z-score),[10],-0.201
same,glycan array binding signal (z-score),[11],-0.074
same,glycan array binding signal (z-score),[12],-0.157
same,glycan array binding signal (z-score),[13],-0.363
same,glycan array binding signal (z-score),[14],-0.291
same,glycan array binding signal (z-score),[15],-0.112
same,glycan array binding signal (z-score),[16],-0.26
same,glycan array binding signal (z-score),[17],-0.046
same,glycan array binding signal (z-score),[18],3.21
same,glycan array binding signal (z-score),[19],8.11
same,glycan array binding signal (z-score),[20],2.44
same,glycan array binding signal (z-score),[21],4.26
same,glycan array binding signal (z-score),[22],4
same,glycan array binding signal (z-score),[23],2.93
same,glycan array binding signal (z-score),[24],-0.172
same,glycan array binding signal (z-score),[25],-0.226
